Results taken from PubChem BioAssay.
For some of these results: Measured potencies and affinities stand elsewhere. Activity calls are given as the source filed them.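 Rule for the calls, unless noted: active = calcium signal cut by more than 3 SD below the full-agonist control yet still positive, in both repeats and the earlier primary screen; inactive = the rest.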

Assays:
[1] = system: TRPC4 beta (transient receptor potential cation channel C4), mouse; test: activators of mouse TRPC4 channel, confirmation, cell-based, Fluo4 calcium, HEK293 TRPC4beta/mu-opioid, duplicates, 10 µM (AID 2426;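 active = fluorescence ratio normalized to control raised more than 50% in primary screen plus both repeat runs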); conditions: Fluo4 calcium fluorescence, at 10 µM; hits give high values
[2] = system: transient receptor potential cation channel C4 beta (TRPC4), mouse; test: activators of mouse TRPC4 channel, confirmation, cell-based, second round, Fluo4, HEK293 TRPC4beta/mu-opioid, 1 µM (AID 2461;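 active = primary screen active and over 50% activation in each of two duplicate runs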); conditions: Fluo4 calcium fluorescence, at 1 µM; hits give high values
[3] = system: TRPC4 (transient receptor potential cation channel C4 beta), mouse; test: positive allosteric modulators of mouse TRPC4, confirmation, cell-based, second round, Fluo-4, HEK293 TRPC4beta/mu-opioid, 1 µM (AID 2554;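 active = primary screen hit whose fluorescence ratio, in both repeats, exceeds the weak agonist control mean by 3 SD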); conditions: DAMGO EC20, Fluo-4 calcium flux, at 1 µM; hits give high values
[4] = system: TRPC4 beta (transient receptor potential cation channel C4), mouse; test: positive allosteric modulators of mouse TRPC4, confirmation, cell-based, Fluo-4, HEK293 TRPC4beta/mu-opioid (AID 2555;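 active = primary screen hit whose calcium fluorescence ratio, in both repeats, exceeds the weak agonist control mean by 3 SD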); conditions: DAMGO EC20, Fluo-4 calcium flux, at 10 µM; hits give high values
[5] = target: Short transient receptor potential channel 4 (Mus musculus) (UniProt Q9QUQ5); test: inhibitors of mouse TRPC4 channel, confirmation, cell-based, Fluo4, HEK293 TRPC4beta/mu-opioid (AID 2636); conditions: DAMGO, Fluo4 calcium flux, at 10 µM; hits give high values
[6] = target: Short transient receptor potential channel 4 (Mus musculus) (UniProt Q9QUQ5); test: inhibitors of mouse TRPC4 channel, confirmation, cell-based, second round, Fluo4, HEK293 TRPC4beta/mu-opioid, 1 µM (AID 2637;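 active = calcium signal ratio cut to more than 3 SD under the fully stimulated control mean yet still positive, in both repeats and the primary screen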;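 for inhibition: percent of integrated ratio relative to wells lacking test compound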); conditions: Fluo4 calcium flux, DAMGO, at 1 µM; hits give high values
[7] = target: Short transient receptor potential channel 4 (Mus musculus) (UniProt Q9QUQ5); test: mouse TRPC4 channel activators, dose response, cell-based, HEK293 TRPC4/mu-opioid, Fluo-4 calcium (AID 434937;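 active = primary screen activator hit with a dose response curve and TRPC4 channel activation at any tested dose; inactive = no activation, no dose response, or not a primary hit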)
[8] = target: Short transient receptor potential channel 4 (Mus musculus) (UniProt Q9QUQ5); test: TRPC4 positive allosteric modulators, dose response, cell-based, HEK293 TRPC4/mu-opioid, Fluo-4 calcium, EC20 DAMGO (AID 434941;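 active = earlier screen potentiator hit that boosts the TRPC4 ion channel at some dose, with a dose response; inactive = no potentiation, no dose response, or not a prior hit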;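 note: calcium entry triggered by an EC20 dose of DAMGO at the co-expressed mu-opioid receptor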)
[9] = target: Short transient receptor potential channel 6 (Mus musculus) (UniProt Q61143); test: inhibition of mouse TRPC6 channel, confirmation, selectivity assay for TRPC4 inhibitor project, cell-based, HEK293, membrane potential dye, duplicate (AID 434948;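 active = active in primary screen and both duplicates, each dropping signal beyond three positive-control SD with fluorescence still positive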); conditions: HEK293 TRPC6, membrane potential dye fluorescence, at 10 µM, stimulated with maximal-effect acetylcholine; hits give high values
[10] = target: Short transient receptor potential channel 6 (Mus musculus) (UniProt Q61143); test: activation of mouse TRPC6 channel, confirmation, selectivity assay for TRPC4 activator project, cell-based, HEK293, membrane potential dye, duplicate (AID 434950;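 active = membrane potential signal rise above negative control mean plus 3 SD in both duplicates, also active in the earlier TRPC4 screen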); conditions: HEK293 TRPC6, membrane potential fluorescence, at 10 µM; hits give high values
[11] = target: Short transient receptor potential channel 6 (Mus musculus) (UniProt Q61143); test: TRPC6 potentiation by TRPC4 potentiator hits, confirmation, selectivity assay for TRPC4 potentiator project, HEK293 cells, membrane potential dye, duplicate (AID 434952;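 active = compound raising the membrane signal above positive-control mean plus 3 SD in both repeats, and a primary screen hit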); conditions: HEK293 TRPC6, membrane potential dye fluorescence, at 10 µM, maximal acetylcholine added after compound; hits give high values
[12] = target: Short transient receptor potential channel 4 (Mus musculus) (UniProt Q9QUQ5); test: calcium flux activators in TRPC4/5HT1a cells, counter-screen for TRPC4 activator project, cell-based, second counter screen, HEK293 TRPC4/5HT1a, Fluo-4 (AID 434977;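 active = calcium signal rise above buffer-control mean plus 5 SD in both duplicates, and also a hit in the primary screen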); conditions: Fluo-4 calcium flux, at 10 µM; hits give high values
[13] = calcium flux inhibitors in TRPC4/5HT1a cells, confirmation, counter-screen for TRPC4 inhibitor project, cell-based, second counter screen, HEK293 TRPC4/5HT1a, Fluo-4 (AID 434978;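 active = primary screen active whose calcium signal fell more than 3 SD beyond the full-serotonin control mean in both duplicate plates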;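 for outcome: serotonin given first at submaximal then at maximal dose after compound preincubation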); conditions: Fluo-4 calcium flux, at 10 µM, serotonin added to trigger calcium flux; hits give high values
[14] = system: TRPC4 (mouse), co-expressed with 5HT1a in HEK293; test: calcium flux potentiators in TRPC4/5HT1a cells, confirmation, counter-screen for TRPC4 potentiator project, cell-based, second counter screen, HEK293 TRPC4/5HT1a, Fluo-4 (AID 434979;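 active = signal rise over 3 SD above mean of control wells given weak agonist, in both repeats and first screen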); conditions: Fluo-4 calcium flux, at 10 µM, serotonin added at its EC20 dose; hits give high values
[15] = calcium flux activation in mu-opioid HEK293 cells, confirmation, counter-screen for TRPC4 activator project, cell-based, HEK293 mu-opioid receptor line (AID 449723;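 active = hit in primary screen, with calcium signal over 5 SD above buffer well mean in both duplicates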;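 note: counter screen cells carry the mu-opioid receptor alone and lack TRPC4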); conditions: Fluo-4 calcium fluorescence, at 10 µM; hits give high values
[16] = calcium flux enhancement in mu-opioid HEK293 cells, confirmation, counter-screen for TRPC4 allosteric potentiator project, cell-based, HEK293 mu-opioid receptor line (AID 449724;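 active = calcium signal rise more than 3 SD above the low-dose agonist control mean, in both duplicate plates and the primary screen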); conditions: Fluo-4 calcium flux, at 10 µM, compound added before EC20 DAMGO stimulus; hits give high values

Sequence of Short transient receptor potential channel 6 (Mus musculus) (Q61143 whole entry, looked up): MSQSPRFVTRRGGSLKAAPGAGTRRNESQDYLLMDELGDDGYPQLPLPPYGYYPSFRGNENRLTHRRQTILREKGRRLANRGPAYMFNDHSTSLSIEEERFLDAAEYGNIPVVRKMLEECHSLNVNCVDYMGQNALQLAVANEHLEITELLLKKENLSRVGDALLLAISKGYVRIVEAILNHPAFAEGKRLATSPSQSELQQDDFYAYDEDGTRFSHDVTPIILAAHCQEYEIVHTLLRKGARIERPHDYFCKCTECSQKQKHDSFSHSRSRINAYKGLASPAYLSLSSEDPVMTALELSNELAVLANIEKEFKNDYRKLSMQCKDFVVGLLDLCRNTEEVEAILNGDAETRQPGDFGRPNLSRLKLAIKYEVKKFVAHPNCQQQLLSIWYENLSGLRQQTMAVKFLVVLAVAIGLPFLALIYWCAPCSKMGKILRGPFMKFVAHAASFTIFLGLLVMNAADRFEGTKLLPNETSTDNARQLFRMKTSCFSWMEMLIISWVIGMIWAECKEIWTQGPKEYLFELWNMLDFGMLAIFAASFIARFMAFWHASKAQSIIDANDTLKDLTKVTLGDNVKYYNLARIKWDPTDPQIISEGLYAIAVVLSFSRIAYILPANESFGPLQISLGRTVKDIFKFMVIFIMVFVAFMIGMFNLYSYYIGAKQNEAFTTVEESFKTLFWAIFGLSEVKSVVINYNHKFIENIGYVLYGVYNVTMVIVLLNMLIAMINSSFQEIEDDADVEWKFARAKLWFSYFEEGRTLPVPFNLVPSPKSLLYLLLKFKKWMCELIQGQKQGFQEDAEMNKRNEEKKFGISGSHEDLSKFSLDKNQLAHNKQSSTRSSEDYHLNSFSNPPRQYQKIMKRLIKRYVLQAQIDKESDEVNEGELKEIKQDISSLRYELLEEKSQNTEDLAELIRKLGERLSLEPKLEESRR
Sequence of Short transient receptor potential channel 4 (Mus musculus) (Q9QUQ5 whole entry, looked up): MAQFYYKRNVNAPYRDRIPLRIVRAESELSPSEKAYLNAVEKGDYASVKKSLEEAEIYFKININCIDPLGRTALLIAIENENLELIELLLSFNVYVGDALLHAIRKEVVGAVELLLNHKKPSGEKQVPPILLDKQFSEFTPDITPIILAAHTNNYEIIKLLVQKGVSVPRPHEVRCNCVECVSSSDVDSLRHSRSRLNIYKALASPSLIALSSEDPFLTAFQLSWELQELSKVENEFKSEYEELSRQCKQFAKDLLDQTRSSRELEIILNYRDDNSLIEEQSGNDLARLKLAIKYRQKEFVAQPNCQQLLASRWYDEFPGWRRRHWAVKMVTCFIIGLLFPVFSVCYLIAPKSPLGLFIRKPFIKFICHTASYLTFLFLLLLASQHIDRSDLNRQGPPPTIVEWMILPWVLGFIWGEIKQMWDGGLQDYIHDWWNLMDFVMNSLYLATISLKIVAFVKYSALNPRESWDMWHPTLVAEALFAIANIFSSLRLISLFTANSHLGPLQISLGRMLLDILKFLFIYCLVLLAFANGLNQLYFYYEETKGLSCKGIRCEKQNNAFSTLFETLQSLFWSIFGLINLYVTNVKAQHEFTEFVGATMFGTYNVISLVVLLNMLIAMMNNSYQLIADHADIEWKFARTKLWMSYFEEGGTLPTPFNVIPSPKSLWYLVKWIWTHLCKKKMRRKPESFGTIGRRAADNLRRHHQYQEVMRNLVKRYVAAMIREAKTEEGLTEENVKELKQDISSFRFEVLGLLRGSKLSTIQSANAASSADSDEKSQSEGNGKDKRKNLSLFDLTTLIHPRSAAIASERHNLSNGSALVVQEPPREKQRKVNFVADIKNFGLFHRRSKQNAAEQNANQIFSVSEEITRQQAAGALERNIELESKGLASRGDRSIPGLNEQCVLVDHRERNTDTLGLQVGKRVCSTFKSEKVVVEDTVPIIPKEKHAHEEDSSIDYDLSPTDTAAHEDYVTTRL

| SMILES | outcome [1] | outcome [2] | outcome [3] | outcome [4] | inhibition [5] | outcome [6] | outcome [7] | outcome [8] | outcome [9] | outcome [10] | outcome [11] | outcome [12] | inhibition [13] | outcome [14] | outcome [15] | outcome [16] | outcome [13] | outcome [5] | inhibition [6] | inhibition [9] |
| --- | --- | --- | --- | --- | --- | --- | --- | --- | --- | --- | --- | --- | --- | --- | --- | --- | --- | --- | --- | --- |
| C=CCSc1nnc2n(-c3ccccc3OC)c(=O)c3c4c(sc3n12)CCC4 | inactive | inactive | inactive | inactive | 58% (active) | inactive | inactive | inactive | inactive | inactive | inactive | inactive | 29.1% (active) | inactive | inactive | inactive |  |  |  |  |
| Cc1ccc(S(=O)(=O)c2cnc(-c3ccccc3)nc2N2CCN(C)CC2)cc1 | inactive | inactive | inactive | inactive | 64% (active) | inactive | inactive | inactive | inactive | inactive | inactive | inactive |  | inactive | inactive | inactive | inactive |  |  |  |
| CSCCNC(=O)c1ccc(OC2CCN(CCc3ccccc3)CC2)cc1 | inactive | inactive | inactive | inactive |  |  | inactive | inactive | inactive | inactive | inactive | inactive |  | inactive | inactive | inactive | inactive | inactive | 65% (active) |  |
| O=C1/C(=C/c2ccccc2Cl)SC(=S)N1CCCC(=O)N(CCO)c1ccccc1 | inactive | inactive | inactive | inactive | 83% (active) |  | inactive | inactive | inactive | inactive | inactive | inactive | 24.9% (active) | inactive | inactive | inactive |  |  | 50% (active) |  |
| CC(C)Sc1nc2sc3c(c2c2nnc(SCC(=O)NCc4ccco4)n12)CCCC3 | inactive | inactive | inactive | inactive | 78% (active) | inactive | inactive | inactive | inactive | inactive | inactive | inactive | 16.9% (active) | inactive | inactive | inactive |  |  |  |  |
| Cc1ccc(NC(=O)CSCC(=O)OCc2cc(=O)oc3cc(O)ccc23)c(C)c1 | inactive | inactive | inactive | inactive | 80% (active) | inactive | inactive | inactive | inactive | inactive | inactive | inactive |  | inactive | inactive | inactive | inactive |  |  |  |
| COC(=O)CSc1nnc2n(-c3ccc(OC)cc3)c(=O)c3c4c(sc3n12)CCCCC4 | inactive | inactive | inactive | inactive | 95% (active) | inactive | inactive | inactive | inactive | inactive | inactive | inactive | 23% (active) | inactive | inactive | inactive |  |  |  |  |
| Cc1nn(-c2ccccc2)c2[nH]c(C(F)(F)F)cc(=O)c12 | inactive | inactive | inactive | inactive | 49% (active) | inactive | inactive | inactive | inactive | inactive | inactive | inactive | 31.7% (active) | inactive | inactive | inactive |  |  |  |  |
| CN1CCN(c2nc(-c3cccnc3)nc3scc(-c4ccccc4)c23)CC1 | inactive | inactive | inactive | inactive |  | inactive | inactive | inactive | inactive | inactive | inactive | inactive |  | inactive | inactive | inactive | inactive | inactive |  |  |
| CN(C)C(CNC(=O)c1oc2ccccc2c1CSc1ncn[nH]1)c1ccco1 (stereo unspecified) | inactive | inactive | inactive | inactive | 85% (active) |  | inactive | inactive | inactive | inactive | inactive | inactive |  | inactive | inactive | inactive | inactive |  | 48% (active) |  |
| CCOC(=O)C1(Cc2cccc(OC)c2)CCN(Cc2cccc(O)c2)CC1 | inactive | inactive | inactive | inactive | 84% (active) |  | inactive | inactive | inactive | inactive | inactive | inactive |  | inactive | inactive | inactive | inactive |  | 43% (active) |  |
| CCOc1ccccc1CN1CCC(n2nccc2NC(=O)CCc2ccccc2)CC1 | inactive | inactive | inactive | inactive | 97% (active) |  | inactive | inactive | inactive | inactive | inactive | inactive |  | inactive | inactive | inactive | inactive |  | 69% (active) |  |
| O=C(CSc1nc2[nH]ncc2c(=O)n1-c1ccccc1Br)NCc1ccccc1Cl | inactive | inactive | inactive | inactive |  | inactive | inactive | inactive | inactive | inactive | inactive | inactive |  | inactive | inactive | inactive | inactive | inactive |  |  |
| O=C(C1CCN(CC2CC=CCC2)CC1)N(CCc1ccccc1)Cc1ccccc1 (stereo unspecified) | inactive | inactive | inactive | inactive | 53% (active) | inactive | inactive | inactive |  | inactive | inactive | inactive | 40.1% (active) | inactive | inactive | inactive |  |  |  | 32.5% (active) |
| O=C(c1cccc(C(=O)N2CCN(c3ccccc3)CC2)c1)N1CCN(c2ccccc2)CC1 | inactive | inactive | inactive | inactive | 92% (active) |  | inactive | inactive | inactive | inactive | inactive | inactive | 26.9% (active) | inactive | inactive | inactive |  |  | 46% (active) |  |
| O=C(CCc1ccccc1)Nc1ccnn1C1CCN(C/C=C/c2ccccc2)CC1 | inactive | inactive | inactive | inactive |  | inactive | inactive | inactive | inactive | inactive | inactive | inactive | 17.3% (active) | inactive | inactive | inactive |  | inactive |  |  |
